Test results taken from the supplement of paper PMC13094657.
± gives the standard deviation of the averaged measurements.

Each molecule was assayed on MDA-MB-231 (assay: kynurenine production, fold change vs DMSO IFNg/TNF control; higher = more kynurenine produced (less inhibition)). Conditions: pre-treatment time: 18 h then 24 h IFNg/TNF.
How it was run: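 MDA-MB-231 cells (7 × 10^4/well, 96-well plates, seeded 24 h earlier) were pre-treated 18 h with each natural product in 0.1% DMSO, then stimulated 24 h with IFNγ (1 U/ml) and TNF (6.25 ng/ml) at 37°C. Supernatant kynurenine was read at 492 nm after trichloroacetic acid and p-dimethylaminobenzaldehyde treatment, against 0–100 μM standards. Kynurenine production is the fold change over cytokine-stimulated vehicle wells on the same plate, averaged over duplicate plates in the first screening round.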
For CC(C)=CCCC1(C)CCC2(C)C3CCC4(C)C(C)C(=O)CCC4C3(C)CCC2(C)C1 (stereo not given) [Shionone] (compound dose: 10 uM), the kynurenine production was 0.776 ± 0.11.
With C=C(C=O)[C@H]1CC[C@H](C)[C@H]1C=O [dolichodial] (compound dose: 10 uM) the kynurenine production was 0.897 ± 0.018.
For CC(C)=CCC[C@@](C)(O)[C@H]1CC[C@]2(C)[C@@H]1[C@H](O)C[C@@H]1[C@@]3(C)CC[C@H](O[C@@H]4O[C@H](CO)[C@@H](O)[C@H](O)[C@H]4O[C@@H]4O[C@H](CO)[C@@H](O)[C@H](O)[C@H]4O[C@@H]4OC[C@@H](O)[C@H](O)[C@H]4O)C(C)(C)[C@@H]3CC[C@]12C [Notoginsenoside Ft1] (compound dose: 2 uM), the kynurenine production was 0.86 ± 0.16.
In the case of C[C@H](CC[C@@H](O[C@@H]1O[C@H](CO)[C@@H](O)[C@H](O)[C@H]1O)C(C)(C)O)[C@H]1CC[C@@]2(C)[C@@H]3CC=C4[C@@H](CC[C@H](O[C@@H]5O[C@H](CO)[C@@H](O)[C@H](O)[C@H]5O)C4(C)C)[C@]3(C)[C@H](O)C[C@]12C [Mogroside IIe] (compound dose: 10 uM), the kynurenine production is reported as 0.934 ± 0.29.
CC1=C2[C@@H](OC1=O)[C@H](O)[C@]13[C@H]4C[C@@H](C(C)(C)C)[C@]15[C@@H](OC(=O)[C@@H]5O)O[C@@]23C(=O)O4 [Ginkgolide K] (compound dose: 10 uM) gave a kynurenine production of 0.988 ± 0.29.
With C/C=C1/[C@H](O[C@@H]2O[C@H](CO)[C@@H](O)[C@H](O)[C@H]2O)OC=C(C(=O)OC)[C@H]1CC(=O)OCCc1ccc(O)c(O)c1 [Oleuropein] (compound dose: 10 uM) the kynurenine production was 0.733 ± 0.15.
Molecule COC(=O)[C@H]1[C@H]2C[C@@H]3c4[nH]c5cc(OC)ccc5c4CCN3C[C@H]2C[C@@H](OC(=O)c2cc(OC)c(OC)c(OC)c2)[C@@H]1OC [Reserpine] (compound dose: 10 uM) has a kynurenine production of 1.02 ± 0.067.
Molecule Cc1ccc(C(C)C)cc1O [Carvacrol] (compound dose: 10 uM) has a kynurenine production of 0.855 ± 0.035.
For CC(=O)O[C@@H](C[C@@H](C)C1=C2C[C@H](O)[C@H]3[C@@]4(C)CCC(=O)C(C)(C)[C@@H]4CC[C@]3(C)[C@@]2(C)CC1=O)[C@H]1OC1(C)C [Alisol C 23-acetate] (compound dose: 10 uM), the kynurenine production was 0.989 ± 0.024.
Work on C/C1=C/CC[C@H](C)C(=O)C[C@@H](C(C)C)C(=O)C1 [Curdione] (compound dose: 10 uM) yielded a kynurenine production of 1.02 ± 0.059.
C[C@]1(OC(=O)/C=C/c2ccccc2)C[C@@H](O)[C@]2(O)C=CO[C@@H](O[C@@H]3O[C@H](CO)[C@@H](O)[C@H](O)[C@H]3O)[C@@H]21 [Harpagoside] (compound dose: 10 uM) showed a kynurenine production of 0.91 ± 0.17.
With CC12CCC(C1)C(C)(C)C2=O (single isomer, unassigned; (-)) [(-)-Fenchone] (compound dose: 10 uM) the kynurenine production was 0.955 ± 0.13.
Molecule CC(C)=CC/C=C(\C)[C@H]1CC[C@]2(C)[C@@H]1[C@H](O)C[C@@H]1[C@@]3(C)CC[C@H](O[C@@H]4O[C@H](CO)[C@@H](O)[C@H](O)[C@H]4O[C@@H]4O[C@H](CO)[C@@H](O)[C@H](O)[C@H]4O)C(C)(C)[C@@H]3CC[C@]12C [Ginsenoside Rg5] (compound dose: 10 uM) has a kynurenine production of 0.876 ± 0.12.
C=C1C(=O)O[C@@H]2/C=C(\C)CC/C=C(\C)CC[C@@H]12 [Costunolide] (compound dose: 10 uM) was tested, and the kynurenine production was 0.474 ± 0.063.
Molecule C=CC(C)(O)CCC=C(C)CCC=C(C)C (mixture of isomers) [Nerolidol] (compound dose: 10 uM) has a kynurenine production of 0.798 ± 0.2.
With C[C@@H]1O[C@@H](OC[C@H]2O[C@@H](Oc3c(-c4ccc(O)c(O)c4)oc4cc(O)cc(O)c4c3=O)[C@H](O)[C@@H](O)[C@@H]2O)[C@H](O)[C@H](O)[C@H]1O [Rutin] (compound dose: 10 uM) the kynurenine production was 0.755 ± 0.058.
CN1CCC[C@@H]1CC(=O)C[C@@H]1CCCN1C [Cuscohygrine] (compound dose: 10 uM) showed a kynurenine production of 0.962 ± 0.027.
For CC1=CCC2C[C@H]1C2(C)C [(1R)-α-Pinene] (compound dose: 10 uM), the kynurenine production was 0.79 ± 0.12.
In the case of C=C1CCC[C@]2(C)C=C3OC(=O)C(C)=C3C[C@@H]12 [Atractylenolide I] (compound dose: 10 uM), the kynurenine production is reported as 0.853 ± 0.2.
O=c1cc(-c2ccc(O)cc2)oc2cc(O)cc(O)c12 [Apigenin] (compound dose: 10 uM) gave a kynurenine production of 0.806 ± 0.026.
